Experimental data as given in PMC5540273 (PLoS ONE, 2017).

How the values were obtained:
Settings in all cases: concentration: 1 μM, replicates: in singlicate; n = 1
[1] = test system: FGFR1
[2] = test system: FGFR2
[3] = test system: FGFR3
[4] = test system: FGFR4
[5] = test system: FGR
[6] = test system: FLT1
[7] = test system: FLT3-autoinhibited
[8] = test system: FLT3
[9] = test system: FLT4
[10] = test system: FRK
[11] = test system: FYN
[12] = test system: GAK
[13] = test system: T1, GCN2(Kin.Dom.2,S808G)
T1 construct: gene EIF2AK4

[14] = test system: GRK1
[15] = test system: T2, GRK2
T2 construct: gene ADRBK1

[16] = test system: T3, GRK3
T3 construct: gene ADRBK2

[17] = test system: GRK4
[18] = test system: GRK7
[19] = test system: GSK3A
[20] = test system: GSK3B
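Also: KINOMEscan kinase panel screen.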

Compound	%Inh [1]	%Inh [2]	%Inh [3]	%Inh [4]	%Inh [5]	%Inh [6]	%Inh [7]	%Inh [8]	%Inh [9]	%Inh [10]	%Inh [11]	%Inh [12]	%Inh [13]	%Inh [14]	%Inh [15]	%Inh [16]	%Inh [17]	%Inh [18]	%Inh [19]	%Inh [20]
CCn1c(-c2nonc2N)nc2c(C#CC(C)(C)O)nc(OC[C@H](N)c3ccccc3)cc21 [GSK943949]	11%	4%	0%	0%	0%	1%	0%	3%	20%	0%	0%	0%	19%	14%	11%	0%	3%	30%	66%	59%
COc1ccc(-c2coc3ccc(-c4nnc(SCc5ccc(OC)c(C(F)(F)F)c5)o4)cc23)cc1	0%	17%	17%	2%	0%	0%	19%	10%	13%	0%	3%	10%	0%	19%	0%	0%	0%	21%	25%	4%
CSc1cccc2c(-c3ccncn3)c(-c3ccc(F)cc3)nn12 [GW514786]	0%	0%	4%	7%	10%	19%	0%	5%	0%	9%	17%	76%	0%	6%	7%	35%	100%	0%	5%	9%
CN1CCN(CCCNc2nccc(-c3c(-c4ccc(F)cc4)nn4cc(C(F)(F)F)ccc34)n2)CC1 [GW621581]	25%	0%	0%	0%	6%	33%	0%	0%	16%	5%	0%	78%	4%	0%	4%	0%	8%	0%	25%	3%
O=C(Nc1cccc(-c2nn3ccccc3c2-c2ccnc(Nc3cccc(F)c3)n2)c1)c1c(F)ccc(F)c1Cl [GSK357952]	14%	0%	19%	0%	97.1%	89%	15%	51%	38%	76%	66%	14%	1%	5%	0%	0%	5%	0%	0%	6%
